7 compounds from PubChem BioAssay (NCI) can be followed below.

Assay [1] can be described thus: NCI Yeast Anticancer Drug Screen. Data for the rad50 strain (AID 155).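 Note: 0% = growth of vehicle-only cultures of the same strain.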 The settings on record: S. cerevisiae rad50 strain growth inhibition, hits give high values. In short, it runs like this: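 Cells are treated with compound, grown, and their growth is then scored against vehicle-only cultures of the same repair-deficient yeast strain.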
Assay [2] in a line: NCI Yeast Anticancer Drug Screen. Data for the mec2-1 strain (AID 157). The settings on record: S. cerevisiae mec2-1 strain, hits give high values. In short, it runs like this: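 Compounds were applied to mec2-1 yeast cells. Their growth was then compared with that of vehicle-treated cultures to give growth inhibition.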
The nature of assay [3]: NCI Yeast Anticancer Drug Screen. Data for the sgs1 mgt1 strain (AID 161).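 Note: 0% = growth of cultures given vehicle only.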 The settings on record: S. cerevisiae sgs1 mgt1 strain, hits give high values. In short, it runs like this: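 Growth of a repair-deficient yeast mutant was monitored after compound treatment and expressed as inhibition relative to vehicle-treated cultures.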
Assay [4] can be described thus: NCI Yeast Anticancer Drug Screen. Data for the cln2 rad14 strain (AID 165).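 Note: 0% = growth equal to vehicle treated cultures.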 Particulars: S. cerevisiae cln2 rad14 strain, hits give high values. In short, it runs like this:
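Strain: cln2 rad14 yeast, altered in cell cycle control and DNA damage repair. Read-out: growth inhibition vs vehicle.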

A short description of assay [5]: NCI Yeast Anticancer Drug Screen. Data for the bub3 strain (AID 167). The settings on record: S. cerevisiae bub3 mutant strain, hits give high values. In short, it runs like this: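 Part of a panel of yeast mutants defective in DNA damage repair or cell cycle regulation. Each strain is grown with compound, and inhibition is calculated relative to solvent-treated cultures.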

A short description of assay [6]: NCI Yeast Anticancer Drug Screen. Data for the mlh1 rad18 strain (AID 175). Particulars: S. cerevisiae mlh1 rad18 strain growth inhibition, hits give high values. In short, it runs like this: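 A repair-deficient yeast strain is exposed to test compound, and growth is scored relative to vehicle-treated controls.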
Setting [7] is: at 5.0 µM (retest, dose inferred, filed as 0.5).
Where [8] appears, read: at 50.0 µM (retest, dose inferred, filed as 5.0).

This is part of a sample that, as a whole, favours compounds with a hit. Of some 79,000 tested, about 15% had one in any assay. Values without a mark were called inactive. The source made the active and inactive calls. Cut-off read from the data, not from the text of the source: active = growth inhibition above about 70%; inactive = the rest.

As for `CCCCCCCCCCCCCCCCCCNCCCCCCCCCCCCCCCC`, the growth inhibition in assay [1] (setting [7]) was 6%; in assay [1] (setting [8]), 3%; in assay [1] (at 50.0 µM) it was 52.7%; in assay [2] (setting [7]), -1%; in assay [2] (setting [8]) it was 8%; in assay [2] (at 50.0 µM), 38.5%. For the same compound, the growth inhibition in assay [3] (setting [7]) is 5%; in assay [3] (setting [8]), 0%; in assay [3] (at 50.0 µM), 49.9%; in assay [4] (setting [7]) it was -1%; in assay [4] (setting [8]) it was 2%; in assay [4] (at 50.0 µM), 75% (active). Further, the growth inhibition was -5% in assay [5] (setting [7]); 3% in assay [5] (setting [8]); 69.2% in assay [5] (at 50.0 µM); 4% in assay [6] (setting [7]); 6% in assay [6] (setting [8]); 45.8% in assay [6] (at 50.0 µM).
As for `CC(=O)OC(C#N)CC(C)(C)/[N+]([O-])=[N+](\[O-])C(C)(C)CC(C#N)OC(C)=O` (stereo unspecified), the growth inhibition in assay [1] (setting [7]) was 6%; in assay [1] (setting [8]), 44%; in assay [1] (at 50.0 µM) it was 23.9%; in assay [2] (setting [7]), 1%; in assay [2] (setting [8]), 46%; in assay [2] (at 50.0 µM), 43.5%. The growth inhibition in assay [3] (setting [7]) is 8%; in assay [3] (setting [8]), 97% (active); in assay [3] (at 50.0 µM) it was 77.3% (active); in assay [4] (setting [7]) it was 14%; in assay [4] (setting [8]), 61%; in assay [4] (at 50.0 µM), 3.2%. The growth inhibition in assay [5] (setting [7]) was 3%; in assay [5] (setting [8]), 79% (active); in assay [5] (at 50.0 µM), 68.1%; in assay [6] (setting [7]), 11%; in assay [6] (setting [8]) it was 80% (active); in assay [6] (at 50.0 µM), 80% (active).
`CC1=C(C(=O)OCCc2ccc([N+](=O)[O-])cc2)C(c2ccccc2[N+](=O)[O-])C(C(=O)OC(C)C)=C(C)N1` (stereo unspecified): the growth inhibition was 12% in assay [1] (setting [7]); 93% (active) in assay [1] (setting [8]); 69.6% in assay [1] (at 50.0 µM); 13% in assay [2] (setting [7]); 94% (active) in assay [2] (setting [8]); 74.3% (active) in assay [2] (at 50.0 µM). The growth inhibition is 1% in assay [3] (setting [7]); 87% (active) in assay [3] (setting [8]); 75.7% (active) in assay [3] (at 50.0 µM); 0% in assay [4] (setting [7]); 80% (active) in assay [4] (setting [8]); 68.4% in assay [4] (at 50.0 µM). For the same compound, the growth inhibition is 4% in assay [5] (setting [7]); 89% (active) in assay [5] (setting [8]); 74.6% (active) in assay [5] (at 50.0 µM); 10% in assay [6] (setting [7]); 94% (active) in assay [6] (setting [8]); 68% in assay [6] (at 50.0 µM).
Regarding `O=C1C(Cl)=C(N2C(=O)CCC2=O)C(=O)c2ccccc21`, the growth inhibition in assay [1] (setting [7]) was 77% (active); in assay [1] (setting [8]), 98% (active); in assay [1] (at 50.0 µM), 87.6% (active); in assay [2] (setting [7]), 99% (active); in assay [2] (setting [8]), 99% (active); in assay [2] (at 50.0 µM), 90.4% (active). The growth inhibition is 99% (active) in assay [3] (setting [7]); 100% (active) in assay [3] (setting [8]); 91.6% (active) in assay [3] (at 50.0 µM); 94% (active) in assay [4] (setting [7]); 99% (active) in assay [4] (setting [8]); 89.4% (active) in assay [4] (at 50.0 µM). The growth inhibition in assay [5] (setting [7]) was 100% (active); in assay [5] (setting [8]), 99% (active); in assay [5] (at 50.0 µM), 88.9% (active); in assay [6] (setting [7]) it was 72% (active); in assay [6] (setting [8]), 98% (active); in assay [6] (at 50.0 µM), 89% (active).
Turning to `CCCCCCC1CCC(CCCCCCCC(=O)N2CCN(C)CC2)C(C/C=C/CCCCCCCC(=O)N2CCN(C)CC2)C1CCCCC` (stereo unspecified), the growth inhibition in assay [1] (setting [7]) was 3%; in assay [1] (setting [8]), 93% (active); in assay [1] (at 50.0 µM) it was 98.8% (active); in assay [2] (setting [7]), -1%; in assay [2] (setting [8]), 75% (active); in assay [2] (at 50.0 µM), 99.3% (active). For the same compound, the growth inhibition in assay [3] (setting [7]) was 1%; in assay [3] (setting [8]) it was 70% (active); in assay [3] (at 50.0 µM) it was 99.3% (active); in assay [4] (setting [7]), -1%; in assay [4] (setting [8]), 84% (active); in assay [4] (at 50.0 µM), 92.6% (active). In addition, the growth inhibition was 4% in assay [5] (setting [7]); 90% (active) in assay [5] (setting [8]); 98.7% (active) in assay [5] (at 50.0 µM); 6% in assay [6] (setting [7]); 95% (active) in assay [6] (setting [8]); 98.9% (active) in assay [6] (at 50.0 µM).
As to `C=C(C)C1CC2=C(O1)C(=O)c1ccccc1C2=O` (stereo unspecified), the growth inhibition in assay [1] (setting [7]) is 8%; in assay [1] (setting [8]), 99% (active); in assay [1] (at 50.0 µM) it was 91.9% (active); in assay [2] (setting [7]), 0%; in assay [2] (setting [8]), 95% (active); in assay [2] (at 50.0 µM), 82.5% (active). For the same compound, the growth inhibition in assay [3] (setting [7]) was 7%; in assay [3] (setting [8]), 99% (active); in assay [3] (at 50.0 µM), 73% (active); in assay [4] (setting [7]), -9%; in assay [4] (setting [8]), 37%; in assay [4] (at 50.0 µM), 59.9%. For the same compound, the growth inhibition in assay [5] (setting [7]) was 59%; in assay [5] (setting [8]) it was 96% (active); in assay [5] (at 50.0 µM), 93.1% (active); in assay [6] (setting [7]) it was 11%; in assay [6] (setting [8]), 98% (active); in assay [6] (at 50.0 µM), 89.8% (active).
For the compound `O=C1/C(=C/c2cccc(O)c2)COc2ccccc21`, the growth inhibition in assay [1] (setting [7]) is 21%; in assay [1] (setting [8]), 95% (active); in assay [1] (at 50.0 µM), 93.8% (active); in assay [2] (setting [7]), 34%; in assay [2] (setting [8]), 98% (active); in assay [2] (at 50.0 µM) it was 96.1% (active). In addition, the growth inhibition is 63% in assay [3] (setting [7]); 98% (active) in assay [3] (setting [8]); 96.2% (active) in assay [3] (at 50.0 µM); 9% in assay [4] (setting [7]); 95% (active) in assay [4] (setting [8]); 91.6% (active) in assay [4] (at 50.0 µM). Further, the growth inhibition in assay [5] (setting [7]) is 58%; in assay [5] (setting [8]) it was 95% (active); in assay [5] (at 50.0 µM) it was 95.8% (active); in assay [6] (setting [7]), 77% (active); in assay [6] (setting [8]) it was 97% (active); in assay [6] (at 50.0 µM) it was 96.8% (active).
